Experimental data from PubChem BioAssay AID1159580 (chemical genetic matrix, 2015).
Hit rate of the full screen: of about 5,500 compounds, about 2,000 (36%) were called active. Roughly 18% stayed inconclusive and do not appear here. No stated cut-off is given here; in the data, active means normalized growth mostly below about 0.91 (no sharp cut-off); inconclusive means no clear call, values can overlap the other calls; inactive means mostly above about 0.92. Some of the results follow.

Test: chemical genetic growth profiling, strain panel (AID 1159580);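 further: tested at 20 µM; growth read once vehicle control cultures reached saturation at 30 °C; 1 = growth at the plate median or of vehicle wells; lower values mean less growth of the strain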
Conditions: growth OD

Measured: normalized growth

CN1C2CCC1CC(OC(c1ccccc1)c1ccccc1)C2 (stereo not given)
active: S. cerevisiae deletion strains, locus YJR075W, strain HOC1, active compounds read low 0.847 | S. cerevisiae deletion strains, locus YLR330W, strain CHS5, active compounds read low 0.809 | S. cerevisiae deletion strains, locus YLR418C, strain cdc73, active compounds read low 0.814 | S. cerevisiae deletion strains, locus YNL233W, strain BNI4, active compounds read low 0.766 | S. cerevisiae deletion strains, locus YOR184W, strain ser1, active compounds read low 0.774 | S. cerevisiae strains, strain wild type, active compounds read low 0.882
inactive: S. cerevisiae deletion strains, locus YJR043C, strain POL32, active compounds read low 0.95 | S. cerevisiae deletion strains, locus YKL009W, strain mrt4, active compounds read low 0.918 | S. cerevisiae deletion strains, locus YKL068W, active compounds read low 0.986 | S. cerevisiae deletion strains, locus YKL085W, strain MDH1 (second series), active compounds read low 0.978 | S. cerevisiae deletion strains, locus YKL085W, strain MDH1, active compounds read low 0.978 | S. cerevisiae deletion strains, locus YKL160W, strain elf1, active compounds read low 1 | S. cerevisiae deletion strains, locus YKR001C, strain vps1, active compounds read low 0.926 | S. cerevisiae deletion strains, locus YKR026C, strain gcn3, active compounds read low 0.972 | S. cerevisiae deletion strains, locus YKR091W, strain srl3, active compounds read low 0.971 | S. cerevisiae deletion strains, locus YLL001W, strain dnm1, active compounds read low 1.01 | S. cerevisiae deletion strains, locus YLL026W, active compounds read low 0.991 | S. cerevisiae deletion strains, locus YLL041C, strain sdh2, active compounds read low 0.995 | S. cerevisiae deletion strains, locus YLR027C, strain aat2, active compounds read low 0.989 | S. cerevisiae deletion strains, locus YLR039C, strain RIC1, active compounds read low 0.795 | S. cerevisiae deletion strains, locus YLR058C, strain SHM2, active compounds read low 0.91 | S. cerevisiae deletion strains, locus YLR102C, strain apc9, active compounds read low 0.996 | S. cerevisiae deletion strains, locus YLR221C, strain rsa3, active compounds read low 0.985 | S. cerevisiae deletion strains, locus YLR258W, strain gsy2, active compounds read low 0.982 | S. cerevisiae deletion strains, locus YLR262C, strain YPT6 (second series), active compounds read low 1.04 | S. cerevisiae deletion strains, locus YLR262C, strain YPT6, active compounds read low 0.647 | S. cerevisiae deletion strains, locus YLR268W, strain sec22, active compounds read low 0.96 | S. cerevisiae deletion strains, locus YLR320W, strain mms22, active compounds read low 0.951 | S. cerevisiae deletion strains, locus YLR342W, strain FKS1 (second series), active compounds read low 0.842 | S. cerevisiae deletion strains, locus YLR342W, strain FKS1, active compounds read low 0.997 | S. cerevisiae deletion strains, locus YLR357W, strain rsc2, active compounds read low 0.958 | S. cerevisiae deletion strains, locus YLR370C, strain arc18, active compounds read low 0.987 | S. cerevisiae deletion strains, locus YLR371W, strain rom2, active compounds read low 0.969 | S. cerevisiae deletion strains, locus YLR384C, strain iki3, active compounds read low 0.999 | S. cerevisiae deletion strains, locus YML016C, strain PPZ1, active compounds read low 0.981 | S. cerevisiae deletion strains, locus YML032C, strain rad52, active compounds read low 0.979 | S. cerevisiae deletion strains, locus YML120C, strain ndi1, active compounds read low 0.985 | S. cerevisiae deletion strains, locus YML124C, strain tub3, active compounds read low 0.993 | S. cerevisiae deletion strains, locus YMR058W, strain fet3, active compounds read low 0.978 | S. cerevisiae deletion strains, locus YMR078C, strain ctf18, active compounds read low 0.954 | S. cerevisiae deletion strains, locus YMR125W, strain sto1, active compounds read low 0.963 | S. cerevisiae deletion strains, locus YMR129W, active compounds read low 0.984 | S. cerevisiae deletion strains, locus YMR205C, strain PFK2, active compounds read low 0.969 | S. cerevisiae deletion strains, locus YMR223W, strain ubp8, active compounds read low 0.948 | S. cerevisiae deletion strains, locus YMR231W, strain pep5, active compounds read low 1 | S. cerevisiae deletion strains, locus YMR263W, strain SAP30, active compounds read low 1 | S. cerevisiae deletion strains, locus YMR307W, strain GAS1, active compounds read low 0.807 | S. cerevisiae deletion strains, locus YNL067W, strain RPL9B, active compounds read low 0.898 | S. cerevisiae deletion strains, locus YNL071W, strain lat1, active compounds read low 0.964 | S. cerevisiae deletion strains, locus YNL128W, strain TEP1, active compounds read low 0.925 | S. cerevisiae deletion strains, locus YNL175C, strain NOP13, active compounds read low 1.03 | S. cerevisiae deletion strains, locus YNL197C, strain WHI3, active compounds read low 1.03 | S. cerevisiae deletion strains, locus YNL209W, strain ssb2, active compounds read low 0.981 | S. cerevisiae deletion strains, locus YNL224C, strain SQS1, active compounds read low 1.01 | S. cerevisiae deletion strains, locus YNL248C, strain rpa49, active compounds read low 0.969 | S. cerevisiae deletion strains, locus YNL250W, strain rad50, active compounds read low 0.971 | S. cerevisiae deletion strains, locus YNL271C, strain bni1, active compounds read low 0.967 | S. cerevisiae deletion strains, locus YNL298W, strain CLA4, active compounds read low 0.95 | S. cerevisiae deletion strains, locus YNL307C, strain MCK1, active compounds read low 0.91 | S. cerevisiae deletion strains, locus YNL322C, strain KRE1 (second series), active compounds read low 0.98 | S. cerevisiae deletion strains, locus YNL322C, strain KRE1, active compounds read low 0.973 | S. cerevisiae deletion strains, locus YNR049C, strain mso1, active compounds read low 0.984 | S. cerevisiae deletion strains, locus YNR052C, strain pop2, active compounds read low 0.972 | S. cerevisiae deletion strains, locus YOL006C, strain TOP1, active compounds read low 0.597 | S. cerevisiae deletion strains, locus YOL012C, strain htz1 1 | S. cerevisiae deletion strains, locus YOL147C, strain pex11, active compounds read low 0.985 | S. cerevisiae deletion strains, locus YOR001W, strain rrp6, active compounds read low 0.99 | S. cerevisiae deletion strains, locus YOR061W, strain CKA2, active compounds read low 0.979 | S. cerevisiae deletion strains, locus YOR069W, strain VPS5, active compounds read low 0.971 | S. cerevisiae deletion strains, locus YOR070C, strain gyp1, active compounds read low 0.989 | S. cerevisiae deletion strains, locus YOR080W, strain dia2, active compounds read low 0.989 | S. cerevisiae deletion strains, locus YOR083W, strain WHI5 (second series), active compounds read low 0.998 | S. cerevisiae deletion strains, locus YOR083W, strain WHI5, active compounds read low 0.998 | S. cerevisiae deletion strains, locus YOR106W, strain vam3, active compounds read low 1 | S. cerevisiae deletion strains, locus YOR136W, strain idh2, active compounds read low 0.972 | S. cerevisiae deletion strains, locus YOR144C, strain elg1, active compounds read low 0.993 | S. cerevisiae deletion strains, locus YOR265W, strain rbl2, active compounds read low 0.988 | S. cerevisiae deletion strains, locus YOR270C, strain vph1, active compounds read low 0.943 | S. cerevisiae deletion strains, locus YOR290C, strain snf2, active compounds read low 0.967 | S. cerevisiae deletion strains, locus YOR316C, strain cot1, active compounds read low 0.986 | S. cerevisiae deletion strains, locus YPL051W, strain arl3, active compounds read low 0.995 | S. cerevisiae deletion strains, locus YPL078C, strain atp4, active compounds read low 0.998 | S. cerevisiae deletion strains, locus YPL106C, strain sse1, active compounds read low 0.912 | S. cerevisiae deletion strains, locus YPL240C, strain hsp82, active compounds read low 0.995 | S. cerevisiae deletion strains, locus YPL241C, strain CIN2, active compounds read low 0.999 | S. cerevisiae deletion strains, locus YPR119W, strain clb2, active compounds read low 0.973 | S. cerevisiae deletion strains, locus YPR141C, strain kar3, active compounds read low 0.966 | S. cerevisiae deletion strains, locus YPR163C, strain tif3, active compounds read low 0.952 | S. cerevisiae deletion strains, locus YPR167C, strain met16, active compounds read low 0.965 | S. cerevisiae deletion strains, strain wtn01, active compounds read low 0.977
